JMJD2E inh – JMJD2E (human) inhibition | B2RXH2 | JMJD2E catalytic domain, FDH-coupled NADH fluorescence (FDH is formaldehyde dehydrogenase) | Potency, µM (titrated, usually from 57.1 µM), for inactives: at the top dose activity change, negative = inhibition, usual class: inhibitors | 230,000 compounds, 1.6% hits; active = well fitted inhibition curve with a large enough effect, not every such curve was filed as active; inconclusive = small, poorly fitted or top-dose-only effect, or another doubt; inactive = no such curve, though single readings can be large or run the other way;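 also: 0% = wells with enzyme and -100% = buffer wells without enzyme; nearly all actives have a fitted effect of over 50% in size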
PKM2 activator – activators of human pyruvate kinase M2. P14618. purified PKM2, Kinase-Glo ATP luminescence, activation; response scale: 0% is enzyme alone, no compound. Potency, µM (titrated, usually from 57.5 µM), inactives show at the top dose activation, actives largely listed as activators. 260,000 compounds, 0.34% hits; also: nearly all actives have a fitted effect of over 55% in size
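Purified hPK-M2 (>95%) run at intermediate activity with 0.1 mM ADP and 0.5 mM PEP in 50 mM imidazole pH 7.2, KCl, MgCl2; 1 h room temperature. ATP formed read by Kinase-Glo luminescence; normalized to uninhibited and no-enzyme controls.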
BLM helicase inh – Bloom syndrome helicase (human) inhibition. recombinant BLM DNA unwinding, fluorescence dequenching. Potency, µM (highest dose often 56.1 µM), inactives show at the top dose activity change, negative = inhibition, most hits filed as inhibitors. 350,000 compounds, 0.2% hits. AID 2528;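 also: plate controls were vehicle for no effect and no enzyme for full effect; nearly all actives have a fitted effect of over 35% in size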
Target sequence (P54132 whole entry, looked up): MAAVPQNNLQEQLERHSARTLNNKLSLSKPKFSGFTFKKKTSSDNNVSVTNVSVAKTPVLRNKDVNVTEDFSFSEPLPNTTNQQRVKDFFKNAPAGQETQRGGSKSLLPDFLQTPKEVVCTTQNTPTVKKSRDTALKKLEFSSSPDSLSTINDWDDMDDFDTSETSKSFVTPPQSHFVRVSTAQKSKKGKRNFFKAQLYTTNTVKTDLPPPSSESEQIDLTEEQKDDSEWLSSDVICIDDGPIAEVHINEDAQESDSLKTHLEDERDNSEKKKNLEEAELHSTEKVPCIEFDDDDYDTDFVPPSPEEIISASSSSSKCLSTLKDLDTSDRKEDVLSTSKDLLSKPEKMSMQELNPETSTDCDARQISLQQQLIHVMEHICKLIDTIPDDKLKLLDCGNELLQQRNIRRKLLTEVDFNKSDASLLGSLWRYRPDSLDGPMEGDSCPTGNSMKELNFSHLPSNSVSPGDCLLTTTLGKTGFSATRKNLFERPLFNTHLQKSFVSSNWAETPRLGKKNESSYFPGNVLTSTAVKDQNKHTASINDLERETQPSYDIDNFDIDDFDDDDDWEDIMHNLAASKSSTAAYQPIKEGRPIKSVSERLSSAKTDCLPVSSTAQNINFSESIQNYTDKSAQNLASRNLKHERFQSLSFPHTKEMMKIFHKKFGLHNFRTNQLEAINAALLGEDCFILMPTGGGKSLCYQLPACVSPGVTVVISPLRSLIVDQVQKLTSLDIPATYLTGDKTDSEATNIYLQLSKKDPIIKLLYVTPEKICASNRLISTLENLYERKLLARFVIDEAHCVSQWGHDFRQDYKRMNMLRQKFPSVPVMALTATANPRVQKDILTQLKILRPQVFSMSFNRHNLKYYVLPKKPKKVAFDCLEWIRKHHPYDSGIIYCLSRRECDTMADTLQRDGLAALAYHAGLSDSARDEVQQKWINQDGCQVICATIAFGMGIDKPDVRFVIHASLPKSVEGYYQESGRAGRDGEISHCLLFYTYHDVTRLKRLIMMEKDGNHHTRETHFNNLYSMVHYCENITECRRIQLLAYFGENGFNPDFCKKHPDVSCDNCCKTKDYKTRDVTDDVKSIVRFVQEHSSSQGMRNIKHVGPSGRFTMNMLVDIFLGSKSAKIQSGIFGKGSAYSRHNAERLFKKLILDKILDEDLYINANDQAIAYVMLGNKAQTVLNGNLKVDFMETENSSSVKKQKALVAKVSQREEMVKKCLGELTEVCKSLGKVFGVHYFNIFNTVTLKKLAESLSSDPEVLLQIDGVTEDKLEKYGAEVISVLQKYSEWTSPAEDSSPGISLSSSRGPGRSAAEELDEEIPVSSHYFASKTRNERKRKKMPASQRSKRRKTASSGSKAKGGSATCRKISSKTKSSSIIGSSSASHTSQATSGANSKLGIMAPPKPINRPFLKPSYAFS
APE1 inh – blocks human APE1 abasic DNA cleavage; AID 2517; Potency, µM (highest dose often 65.8 µM), inactives show top-dose activity change, negative = inhibition, hits mostly inhibitors; 350,000 compounds, 0.35% hits; recombinant APE1, TAMRA/BHQ-2 abasic DNA cleavage fluorescence;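 also: plate controls were vehicle for no effect and reference inhibitor for full effect; nearly all actives have a fitted effect of over 55% in size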
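Compound pre-exposure to 0.75 nM APE1, 15 min at ambient temperature. Reaction initiated with 50 nM TAMRA/BHQ-2 THF substrate, read immediately in kinetic mode, 525 nm excitation, 598 nm emission.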
RECQ1 helicase – inhibitors of human RECQ1 DNA helicase; Potency, µM (highest dose often 57.3 µM), inactives show at the top dose activity, negative = inhibition, actives largely listed as inhibitors; AID 2549; RECQ1 DNA unwinding, red fluorescence kinetic read; 240,000 compounds, 0.54% hits; P46063;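 also: plate controls were vehicle for no effect and no enzyme for full effect; nearly all actives have a fitted effect of over 30% in size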
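50 nM RECQ1T1 preincubated 15 min with compound in Tris pH 8.0 buffer with MgCl2, DTT, Tween-20 and 2.5 ug/ml poly(dI-dC); started with 200 nM TAMRA/BHQ-2 forked duplex and 2 mM ATP. Unwinding read as fluorescence (525/598 nm), two reads 2 h apart.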
* = called active by the depositor; i = inactive; u = inconclusive; x = no result shown; [ ] = remark or other dose. Many of the other results were omitted from the sample, so hits are more common in it than they were. Unless noted, calls follow the shape of the dose curve; as a rule, active = well fitted curve in the direction sought with a large enough effect; inconclusive = small, poorly fitted or top-dose-only effect, or another doubt; inactive = no such curve, though single readings can be large; an effect the other way counts as inactive or inconclusive. Unless noted, % is scaled to controls: 0 for no effect and ±100 for the full control effect; potency is read from the fitted curve at half-maximal effect.

SMILES	JMJD2E inh	PKM2 activator	BLM helicase inh	APE1 inh	RECQ1 helicase
COc1ccc(-c2nnc3n2N=C(c2c(OC)cccc2OC)CS3)c(OC)c1	x	x	-3%	-9%	16%
COc1cccc(/C=N/NC(=O)C(=O)NCc2ccco2)c1O	13µM*	-1%	-2%	4%	-15%
Cn1cccc1/C=C1/SC(=S)N(CC(=O)O)C1=O	22µM*	2%	0%	-6%	3%
Cc1ccc(C2CC(=O)Oc3cc4c(cc32)OCO4)cc1 (stereo not drawn)	x	x	-18%[75.6 µM]	u	32µM*
CCN1C/C(=C/c2sccc2C)c2nc3ccccc3c(C(=O)O)c2C1	-5%	-15%	-8%	8%	i
Cc1cc(C)c(S(=O)(=O)/N=C2/C=C(Sc3ncn[nH]3)C(=O)c3ccccc32)cc1C	-4%	-18%	10µM*	u	11%
Cc1ccc(NC(=S)NNC(=O)c2nn(C)c(C)c2Cl)cc1	13µM*	1%	3%	1%	-8%
CC[C@H](C)[C@H](NC(=O)[C@H](C)NC(=O)[C@H](Cc1cnc[nH]1)NC(=O)[C@@H]1CCCN1C(=O)CNC(=O)[C@H](CC(C)C)NC(=O)[C@H](CC(C)C)NC(=O)[C@H](Cc1ccc(O)cc1)NC(=O)CNC(=O)[C@H](C)NC(=O)[C@H](CO)NC(=O)[C@H](CC(N)=O)NC(=O)[C@H](CC(C)C)NC(=O)[C@@H](NC(=O)[C@H](Cc1c[nH]c2ccccc12)NC(=O)CN)[C@@H](C)O)C(=O)O	x	x	2%	0%	-15%
COc1ccc(Oc2ncc3nc(-c4cccc(C#N)c4)c(=O)n(CCC#N)c3n2)cc1	x	x	-2%	-2%	-6%
CC[C@H](C)[C@H](NC(=O)[C@H](CCC(=O)O)NC(=O)CNC(=O)[C@H](CCCCN)NC(=O)[C@H](CCC(=O)O)NC(=O)[C@H](CCSC)NC(=O)[C@H](CCSC)NC(=O)[C@H](CCSC)NC(=O)[C@H](CCC(=O)O)NC(=O)CNC(=O)[C@H](CO)NC(=O)[C@H](CO)NC(=O)[C@H](CO)NC(=O)[C@@H](N)CC(N)=O)C(=O)N[C@@H](CCCCN)C(=O)O	x	x	-1%	-2%	-1%
Nc1ncnc2c1nc(N1CCCCC1)n2[C@@H]1O[C@@H]2COP(=O)(O)O[C@H]2[C@H]1O	x	x	-3%	-3%	-6%
C#CCCCO/N=C1/C[C@@H](O)[C@@H](O)[C@@H]2[C@@H]3C(=O)N(c4cccc(Oc5ccccc5)c4)C(=O)[C@H]3CC[C@@H]12	x	x	3%[12.4 µM]	39%[12.4 µM]	3%[11.5 µM]
COc1ccc(CNC(=O)COC(=O)c2cc(-c3ccco3)nc3ccccc23)cc1	u	9%	-23%	20µM*	11µM*
Nc1c(C(=O)Nc2ccccc2)sc2nc(-c3cccnc3)ccc12	-7%	11µM*	0%	-1%	0%
CO[C@@H]1COC(=O)CCC[C@@H](C)[C@H](OC)COC(=O)[C@H](Cc2ccccc2)NC(=O)C/C=C\[C@H]1C	x	x	-2%[12.4 µM]	u	-10%[11.5 µM]
O=C(Oc1c(CN2CCOCC2)cc(Cl)c2cccnc12)c1cccs1	25µM*	-9%	-11%	-5%	-11%
Cc1ccc(S(=O)(=O)Nc2cccc3ccc[n+](C)c23)cc1	x	x	-7%	0%	-2%
CC(C)(C)c1ccc(Cn2cnc3c(cnn3C(C)(C)C)c2=O)cc1	x	x	x	-7%	x
O=C(NCc1cccs1)C1CCN(S(=O)(=O)c2ccccc2F)CC1	11%	14µM*	-5%	-3%	i
Oc1cc(Nc2ccc(N3CCCCC3)cc2)cc2cccnc12	x	x	x	-13%	x
Cc1cc(C)nc(NS(=O)(=O)c2ccc(N/C=C/C(=O)c3ccc(Cl)cc3)cc2)n1	22µM*	-8%	-2%	6%	-8%
NC[C@@H]1CC[C@@H](N)[C@@H](O[C@H]2[C@H](O)[C@@H](O[C@H]3O[C@H](CO)[C@@H](O)[C@H](N)[C@H]3O)[C@H](N)C[C@@H]2N)O1	x	x	x	1%	x
O=C(CSc1nncs1)NC(=O)NCc1ccco1	-1%	1%	-8%	u	-6%
O=C(N/N=C/c1cc([N+](=O)[O-])ccc1O)C12CC3CC(CC(C3)C1)C2	u	10%	-5%	-4%	-2%
CSCC[C@H](NC(=O)[C@H](CC(C)C)NC(=O)CNC(=O)[C@@H]1CCCN1C(=O)[C@H](Cc1ccccc1)NC(=O)[C@H](Cc1ccccc1)NC(=O)[C@H](CC(=O)O)NC(=O)[C@H](Cc1cnc[nH]1)NC(=O)[C@H](CCSC)NC(=O)[C@@H](N)CC(=O)O)C(N)=O	x	x	-4%	u	11µM*
SMILES	JMJD2E inh	PKM2 activator	BLM helicase inh	APE1 inh	RECQ1 helicase
COC(CC(=O)NNC(=S)Nc1ccccc1)OC	3%	2%	1%	u	14µM*
CCOc1ccc(C(=O)c2ccc(O)c(O)c2O)cc1	14µM*	x	-19%	u	u
COc1cc([C@@H]2Oc3cc([C@H]4Oc5cc(O)cc(O)c5C(=O)[C@H]4O)ccc3O[C@H]2CO)ccc1O	28µM*	x	-4%	u	-23%
COc1ccc(C(=O)/C(Br)=C/C(=O)O)cc1	x	x	0%	x	x
Cc1ccc(N(C)C)cc1	x	x	x	-2%	-17%
CCN(CC)CCCNc1oc(-c2ccc(OC)c(OC)c2)nc1C#N	2.2µM*	-5%	3%	5%	-11%
CN1CCN(c2ncc3nc(-c4cc(F)cc(F)c4)c(=O)n(CCC#N)c3n2)CC1	x	x	-10%	-1%	16%
COC(=O)[C@H]1[C@H]2C[C@@H]3c4[nH]c5ccccc5c4CCN3C[C@H]2C[C@@H](OC(=O)c2cc(OC)c(OC)c(OC)c2)[C@@H]1OC	x	x	-19%	x	x
O=c1c(O[C@@H]2O[C@H](CO)[C@H](O)[C@H](O)[C@H]2O)c(-c2ccc(O)c(O)c2)oc2cc(O)cc(O)c12	1.8µM*	8%	-1%	u	-10%
COc1ccc(OCC(=O)N2CCN(S(=O)(=O)c3ccccc3[N+](=O)[O-])CC2)cc1	0%	7.9µM*	-2%	1%	19%
Cc1ccc(-n2c(=O)[nH]c3c(C(N)=O)nc(-c4ccc(C)o4)nc32)cc1	u	14µM*	-10%	2%	i
COc1ccc(S(=O)(=O)N2CCN(C(=O)NCc3ccccc3)CC2)cc1	5%	7.1µM*	-2%	28%	-5%
COc1ccc2nc(Cl)c(C3CC(c4ccco4)=NN3C(=O)CCC(=O)O)cc2c1 (stereo not drawn)	0%	5%	-8%	u	-2%
O=S(=O)(NCc1cccnc1)c1cccn1-c1ncc(C(F)(F)F)cc1Cl	0%	22µM*	-2%	2%	1%
Cc1ccc(-c2noc(-c3nnn(CC(=O)Nc4cccc(C(F)(F)F)c4)c3N)n2)cc1	x	x	-11%	x	x
CCC(C)(C)OC	x	x	x	-2%	-7%
Oc1ccc(CNc2ccccc2F)c2cccnc12	7.9µM*	-3%	0%	58%	i
C=C1C(n2cnc3c(=O)[nH]c(N)nc32)C[C@H](O)[C@H]1CO (stereo partly drawn)	x	x	0%	x	x
CCCCCCOc1ccc(C(=N)N(CCCC)CCCC)c2ccccc12	x	x	3%	x	x
COc1cc(C(=O)NCc2nc3cccnc3n2Cc2ccc(C)cc2)cc(OC)c1OC	x	x	0%	x	x
CC(C)COCc1ccc(O)c2ncccc12	20µM*	-1%	-5%	0%	-6%
O=c1c2ccccc2ncn1CCCOc1ccccc1[N+](=O)[O-]	3%	2%	2%	-1%	i
Cc1c(C=O)c(Cl)n(C)c(=O)c1C#N	20µM*	x	-13%	-2%	-12%
COC(C(=O)C(O)C(C)O)C1Cc2cc3cc(OC4CC(OC5CC(O)C(O)C(C)O5)C(O)C(C)O4)c(C)c(O)c3c(O)c2C(=O)C1OC1CC(OC2CC(OC3CC(C)(O)C(O)C(C)O3)C(O)C(C)O2)C(O)C(C)O1 (stereo not drawn)	x	x	-2%	x	x
